# Laboratory results taken from the supplement of paper PMC3484114.
# ± gives the standard deviation.
# Test system: OVCAR-3-derived ovarian cancer stem-like cells (spheroids)
# Assay: cell growth relative to untreated control; higher = more growth (less inhibition)
# Settings: 2.29 µM; 96 h
# Method in brief: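 Stem-like cells derived from OVCAR-3 spheroids were dissociated with trypsin and seeded at 50,000 cells/mL in stem cell medium in ultra-low attachment 96-well plates, then preincubated for 24 h. Each compound was added at 2.29 uM to 4 replicate wells and left for 96 h at 37°C, 5% CO2. Viability came from TOX8 resazurin fluorescence (ex 560/em 590 nm) read after 4 h. Percent growth was expressed relative to untreated wells, after blank subtraction and removal of outliers by the Grubbs test.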
row,SMILES,cell growth [%]
1,COc1ccc(-c2csc(=[N+]3CCCCC3)s2)cc1,80 ± 11
2,COc1ccc(/C=C2\CCc3ccccc3C2=O)cc1OC,95.7 ± 11
3,O=C(C[n+]1ccc2ccccc2c1)c1ccc2ccc3ccccc3c2c1,95.1 ± 31
4,COc1ccccc1Cc1nc(-c2ccccc2)nn(C2OC(COC(C)=O)C(OC(C)=O)C(OC(C)=O)C2OC(C)=O)c1=S (centres undefined),97.5 ± 16
5,COC(=O)C1(C)CCCC2(C)C3CCC4CC3(C=C4CO)CCC12 (centres undefined),95.7 ± 14
6,Nc1nncs1,98.4 ± 22
7,O=[N+]([O-])c1ccc2oc(=Nc3ccccc3)c(Nc3ccccc3)nc2c1,101 ± 11
8,CCCC(=O)OCC1OC(n2ccc(N)nc2=O)C(OC(=O)CCC)C1OC(=O)CCC (centres undefined),31.7 ± 19
9,Nc1ncnc2c1ncn2C1OC(CO)C(O)C1O (centres undefined),111 ± 13
10,CC1=CC(=C(c2ccc(N)cc2)c2ccc(N)cc2)C=CC1=N,50.4 ± 6.5
11,Cc1cc2nc(C=C(C(F)(F)F)C(F)(F)F)oc2cc1C,130 ± 36
12,CCS(=O)(=O)Nc1ccc(Nc2c3ccccc3nc3ccccc23)c(OC)c1,32.5 ± 9
13,CN(C)c1nc(=NCc2ccco2)ss1,93.7 ± 7
14,Nc1ccc(N)c2c1C(=O)c1ccccc1C2=O,97.9 ± 12
15,O=C(O)c1ccccc1-c1ccccc1C(=O)Nc1ccc2c(c1)Cc1ccccc1-2,80.8 ± 29
16,Oc1cc2c3c(c1)c1cc4c(cc1c[n+]3CC2)OCO4,97.7 ± 13
17,O=C1/C(=C\c2ccccc2)CN(C(=O)/C=C/c2ccccc2)C/C1=C\c1ccccc1,74.7 ± 18
18,Cc1cc(N)c2ccccc2[n+]1CCCCCCCCCC[n+]1c(C)cc(N)c2ccccc21,41.9 ± 7.2
19,Nc1nc2c(ncn2[C@@H]2O[C@H](CO)[C@@H](O)[C@H]2O)c(=O)[nH]1,107 ± 11
20,C=C(CN(C)C)C(=O)c1ccccc1Cl,84 ± 22

row,SMILES,cell growth [%]
1,CCn1c(O)c(C=Nc2ccccc2)s/c1=N/Nc1ncc(CC(=O)Nc2ccccc2C)s1,95.9 ± 16
2,CN(C)c1ccc(C=c2c3ccccc3n3c2cc(-c2ccc(Cl)cc2)[n+]3C)cc1,39.7 ± 12
3,CCCCn1c2c(n(CCCC)c1=S)-c1c(n(CCCC)c(=S)n1CCCC)SSSS2,27.2 ± 5.8
4,CO[C@H]1C[C@@H]2CC[C@@H](C)[C@@](O)(O2)C(=O)C(=O)N2CCCC[C@H]2C(=O)O[C@H]([C@H](C)C[C@@H]2CC[C@@H](O)[C@H](OC)C2)CC(=O)[C@H](C)/C=C(\C)[C@@H](O)[C@@H](OC)C(=O)[C@H](C)C[C@H](C)/C=C/C=C/C=C/1C,97 ± 21
5,NCCCNCCCCNCCCN,141 ± 34
6,CO[C@H]1/C=C\C=C(/C)C(=O)NC2=CC(=O)C(N)=C(C[C@@H](C)C[C@H](OC)[C@H](O)[C@@H](C)/C=C(\C)[C@@H]1OC(N)=O)C2=O,29.6 ± 4.9
7,Cc1c(Cl)cccc1NC(=O)c1cccc([N+](=O)[O-])c1O,106 ± 20
8,CC(Cc1ccccc1)NC1=NCCO1 (centres undefined),88.1 ± 13
9,CC(C)c1ccc2nc3ccc(C(=O)NCCN(C)C)cn3c(=O)c2c1,79.4 ± 21
10,CC(C)(C)c1ccc(O)c(CN(Cc2cc(C(C)(C)C)ccc2O)C2CCCCC2)c1,145 ± 56
11,Cc1nc(Cl)c(C)c(Cl)n1,88.2 ± 11
12,COc1ccc(O)cc1,62.6 ± 18
13,Cc1ccccc1NC(=O)C(=O)C(c1cnc2ccc([N+](=O)[O-])cc2n1)[N+](=O)[O-] (centres undefined),112 ± 25
14,Nc1nc(SCc2ccccc2Cl)c2[nH]cnc2n1,106 ± 13
15,Cc1cc2c(c3oc(C4(C)OC4C4OC4C)cc(=O)c13)C(=O)c1c(O)c(C3CC(C)(N(C)C)C(O)C(C)O3)cc(C3CC(N(C)C)C(O)C(C)O3)c1C2=O (centres undefined),47.6 ± 40
16,CCCN(CCC)C(=S)Sc1nc(C)nc(N2CCN(c3nc(C)nc(SC(=S)N(CCC)CCC)c3[N+](=O)[O-])CC2)c1[N+](=O)[O-],107 ± 22
17,CC[n+]1c(-c2ccccc2)c2cc(N)ccc2c2ccc(N)cc21,15 ± 9.7
18,CC1=CC(C)(C)N=C2SC(c3ccc(N)cc3)=NN12,112 ± 28
19,O=[N+]([O-])c1cccc2nc3ccccc3c(NCCCNc3c4ccccc4nc4cccc([N+](=O)[O-])c34)c12,10.8 ± 2.9
